From PubChem
This is a sample that favours compounds with a hit; in the whole collection about 6.3% have one here.
MPTP inh: inhibitors of mitochondrial permeability transition pore | hit rate 1.4% among 360,000 | isolated mouse mitochondria, Ca2+ swelling absorbance, 30 min | inhibition, % at 10 µM;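 active = inhibition of 50% or more, scaled per plate between neutral and stimulator controls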
TIM10 inh: TIM10 yeast growth inhibition | S. cerevisiae TIM10 strain growth, BacTiter-Glo luminescence, 24 h | inhibition, % at 10 µM | hit rate 1.4% among 330,000;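 active = inhibition of 40% or more at the single tested concentration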;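 note: wild-type TIM10 isogenic control strain grown at permissive 25 °C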
Mdm2-MdmX inh: human Mdm2/MdmX binding inhibition | SaOS-2 split-luciferase Mdm2/MdmX complementation, luminescence | inhibition, % at 8 µM | hit rate 3% among 330,000;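 active = inhibition of at least 50% at 8 µM in the primary screen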
Target sequence (O15151 whole entry, looked up): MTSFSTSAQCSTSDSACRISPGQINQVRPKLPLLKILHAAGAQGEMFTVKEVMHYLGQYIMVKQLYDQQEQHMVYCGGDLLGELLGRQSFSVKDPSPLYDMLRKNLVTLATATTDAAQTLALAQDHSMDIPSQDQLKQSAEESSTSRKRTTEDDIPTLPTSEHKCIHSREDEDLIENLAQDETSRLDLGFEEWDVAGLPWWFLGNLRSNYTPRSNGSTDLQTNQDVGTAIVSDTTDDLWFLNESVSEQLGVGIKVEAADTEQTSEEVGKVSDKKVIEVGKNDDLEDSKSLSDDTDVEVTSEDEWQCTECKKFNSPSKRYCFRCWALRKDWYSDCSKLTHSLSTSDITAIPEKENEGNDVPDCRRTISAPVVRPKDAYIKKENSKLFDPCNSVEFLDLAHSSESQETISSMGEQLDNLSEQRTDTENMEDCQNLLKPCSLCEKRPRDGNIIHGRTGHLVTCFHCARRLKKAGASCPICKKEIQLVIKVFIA
Target sequence (Q00987 whole entry, looked up): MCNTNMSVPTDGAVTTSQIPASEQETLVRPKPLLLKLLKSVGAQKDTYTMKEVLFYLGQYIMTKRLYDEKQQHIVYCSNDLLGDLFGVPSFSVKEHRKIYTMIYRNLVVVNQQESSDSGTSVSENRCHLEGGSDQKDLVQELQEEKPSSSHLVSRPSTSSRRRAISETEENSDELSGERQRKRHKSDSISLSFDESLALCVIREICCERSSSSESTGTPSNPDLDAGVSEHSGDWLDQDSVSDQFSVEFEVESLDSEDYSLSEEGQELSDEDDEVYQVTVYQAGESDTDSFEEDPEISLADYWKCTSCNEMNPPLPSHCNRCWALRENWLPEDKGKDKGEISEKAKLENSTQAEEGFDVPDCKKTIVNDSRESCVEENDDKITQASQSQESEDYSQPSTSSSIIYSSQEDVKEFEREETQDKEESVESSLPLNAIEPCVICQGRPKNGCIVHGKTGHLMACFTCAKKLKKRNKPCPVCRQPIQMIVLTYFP
tim10-1 inh: growth inhibitors of tim10-1 mutant yeast | S. cerevisiae tim10-1 ts strain growth, BacTiter-Glo, 24 h | inhibition, % at 20 µM | hit rate 2.2% among 330,000 | AID 463190;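 active = inhibition of at least 40%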;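 note: mutant grown at 25 °C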
tim23-1 inh: inhibits growth of tim23-1 mutant yeast | S. cerevisiae tim23-1 growth, BacTiter-Glo luminescence, 24 h | inhibition, % at 20 µM | hit rate 1.3% among 330,000 | AID 463212;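 active = growth inhibition of the mutant yeast at or above 50%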;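 note: temperature-sensitive mutant grown at 25 °C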
Mdm2 MdmX conf: confirmation of human Mdm2/MdmX interaction inhibitors | shares compounds with Mdm2-MdmX inh | Mdm2-MdmX binding, luminescent assay | inhibition, % at 8 µM | hit rate 55% among 10,000; in the data active = inhibition above about 40%
Full FLuc ctr: inhibits full-length luciferase, flagging false Mdm2/MdmX hits | shares compounds with Mdm2-MdmX inh | SaOS-2 full-length luciferase counterscreen, luminescence | inhibition, % at 8 µM | hit rate 77% among 6,200 | AID 504607;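 active = mean inhibition at 8 µM reaching about 37%, which flags the compound as non-specific, limit read from the data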;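 note: p53-null SaOS-2 cells with luciferase driven by a doxycycline-inducible promoter; compound on cells about two nights before reading with doxycycline added after day one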
Large screens that a line does not name were inactive (follow-up assays come after a bar, where shown).

CC1(C)OCC(N)(CO)CO1	none (no result: TIM10 inh, Mdm2-MdmX inh, tim10-1 inh, tim23-1 inh)
Cn1c(=O)[nH]c(N)c(Br)c1=O	none (no result: TIM10 inh, Mdm2-MdmX inh, tim10-1 inh, tim23-1 inh)
Cc1c(C(=O)NCc2cccc(C(F)(F)F)c2)sc(=O)n1Cc1ccccc1F	none (no result: TIM10 inh, Mdm2-MdmX inh, tim10-1 inh, tim23-1 inh)
O=C(Oc1c(-c2ccccc2Cl)oc2ccccc2c1=O)c1ccc(Cl)cc1	Mdm2-MdmX inh 67.3 | Mdm2 MdmX conf 52.7 | Full FLuc ctr 47.5
C/C(=N\Nc1cc(C)nc(-c2ccccc2O)n1)c1ccccc1O	Mdm2-MdmX inh 89 | Mdm2 MdmX conf 82 | Full FLuc ctr 41
CCSc1nnc(NC(=O)[C@@H](NC(=O)c2cccc(C)c2)C(C)C)s1	none
COc1ccccc1CNc1nc(Nc2ccccc2-n2cccn2)c2sccc2n1	none (no result: TIM10 inh, Mdm2-MdmX inh, tim10-1 inh, tim23-1 inh)
O=C(CCl)N(Cc1cc(=O)[nH]c2ccccc12)c1ccccc1	Mdm2-MdmX inh 100 | Mdm2 MdmX conf 100 | Full FLuc ctr 53
Cc1ccc(-c2nnc(-c3ccc(NC(=O)Cc4cccs4)cc3)o2)cc1	Mdm2-MdmX inh 78.5 | Mdm2 MdmX conf inactive
O=C(Nc1nc(-c2ccccn2)cs1)C1COc2ccccc2O1 (centres undefined)	Mdm2-MdmX inh 64.9 | Mdm2 MdmX conf 70.7 | Full FLuc ctr 55.6
CCC1CCCCN1S(=O)(=O)c1ccc(NC(=O)c2cccnc2)cc1 (centres undefined)	none
Cc1cccc2cc(C(c3nnnn3Cc3ccccc3)N3CCCc4ccccc43)c(=O)[nH]c12 (centres undefined)	Mdm2-MdmX inh 88 | Mdm2 MdmX conf inactive
C[C@@H]1CN([C@@H](C)CO)C(=O)CCCn2cc(nn2)CO[C@H]1CN(C)C(=O)Oc1ccccc1	none (no result: TIM10 inh, Mdm2-MdmX inh, tim10-1 inh, tim23-1 inh)
Cc1cc(Cl)ccc1-c1cc2nc(NCCCN(C)C)n(C)c(=O)c2s1	none (no result: TIM10 inh, Mdm2-MdmX inh, tim10-1 inh, tim23-1 inh)
COc1ccc(NC(=O)C(=O)c2cn(CC(=O)N3CCCC3)c3ccccc23)cc1	Mdm2-MdmX inh 58.3 | Mdm2 MdmX conf 54.5 | Full FLuc ctr 88.6
OC[C@@H]1CN(Cc2cccs2)C[C@H](n2cnc3c(NCc4ccncc4)ncnc32)O1	none (no result: TIM10 inh, Mdm2-MdmX inh, tim10-1 inh, tim23-1 inh)
COc1ccc([C@@H]2[C@@H]3C(=O)N(C(C)(C)C)C(=O)[C@@H]3[C@]3(Cc4ccc(Cl)cc4)C(=O)N(c4ccc(Br)cc4)C(=O)N23)cc1	Mdm2-MdmX inh 74.5 | Mdm2 MdmX conf 91.0 | Full FLuc ctr inactive
CC(C)CCn1c(=O)c2ccccc2n2c(CCC(=O)NC3CCN(Cc4ccccc4)CC3)nnc12	Mdm2-MdmX inh 76.6 | Mdm2 MdmX conf 57.8 | Full FLuc ctr 49.0
Cc1cccc([C@@H]2[C@@H]3C(=O)N(Cc4ccccc4)C(=O)[C@@H]3[C@]3(Cc4ccccc4)C(=O)N(c4ccc(C(F)(F)F)cc4)C(=O)N23)c1	Mdm2-MdmX inh 98.8 | Mdm2 MdmX conf 99.7 | Full FLuc ctr 49.4
O=C1C(=Cc2cccs2)C(=O)c2ccccc21	none
C(=N\Nc1nc(-c2ccccn2)nc2ccccc12)/c1ccccc1	Mdm2-MdmX inh 80 (no result: MPTP inh) | Mdm2 MdmX conf 89 | Full FLuc ctr inactive
CC1(C(=O)NS(=O)(=O)c2ccc(F)cc2F)CCN1C(=O)Cc1cccc2ccccc12 (centres undefined)	none (no result: TIM10 inh, Mdm2-MdmX inh, tim10-1 inh, tim23-1 inh)
COC(=O)c1ccc(-c2csc(NC(=O)c3ccc(S(=O)(=O)N4CCc5ccccc5C4)cc3)n2)cc1	Mdm2-MdmX inh 50.7 | Mdm2 MdmX conf inactive
COc1ccc(-c2cc(-c3ccccc3O)[nH]n2)cc1OC	none
Fc1ccc(Nc2nc(N3CCOCC3)c3ccccc3n2)cc1	Mdm2-MdmX inh 52 | Mdm2 MdmX conf inactive
CCn1c(/C=C/c2ccc(O)c(O)c2)nc2ccccc2c1=O	none
CN(Cc1ccccc1)C(c1ccnc2ccccc12)c1nnnn1-c1ccc2c(c1)OCCO2 (centres undefined)	none (no result: TIM10 inh, Mdm2-MdmX inh, tim10-1 inh, tim23-1 inh)
CCNc1nc(C)c2cc(Br)c(=O)n(CC)c2n1	Mdm2-MdmX inh 72.8 | Mdm2 MdmX conf 44.0 | Full FLuc ctr 46.0
O=c1c2ccccc2nc(/C=C/c2cccc(Br)c2)n1CCCO	none
CCN1C[C@@H]2[C@@H]3C(=O)N(C)C(=O)[C@@H]3[C@](C)(C1=O)N2C(=O)c1ccc(Br)cc1	none (no result: TIM10 inh, Mdm2-MdmX inh, tim10-1 inh, tim23-1 inh)
COC(=O)c1cn(NC(=O)c2cc([N+](=O)[O-])ccc2F)c(=O)c2ccccc12	Mdm2-MdmX inh 83.1 | Mdm2 MdmX conf 75.9 | Full FLuc ctr 53.7
